A selection: hits, their analogues and other compounds. The true share with any hit is near 3.2%.
PGC1a acetyl inh: inhibitors of PGC1a acetylation signal, primary screen, cell-based, U2OS, AlphaScreen, inhibitor mode; 350,000 tested, 0.17% active; inhibition, % at 15.6 µM; AlphaScreen anti-acetyl-lysine; with virally co-expressed GCN5 acetyltransferase; AID 651687, 2012;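 active = every replicate shows inhibition of at least 40%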
ERAP1 inh: human ERAP1 aminopeptidase inhibitors, primary screen, biochemical, single point, plate reader. recombinant ERAP1, Leu-AMC fluorescence, 60 min. inhibition, % at 10.7 µM. 340,000 tested, 0.15% active;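 active = mean replicate inhibition of at least 30%, or all replicates individually reaching that 30% level; inactive = mean below 30% and not every replicate reaching it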
Target sequence (Q9NZ08 whole entry, looked up): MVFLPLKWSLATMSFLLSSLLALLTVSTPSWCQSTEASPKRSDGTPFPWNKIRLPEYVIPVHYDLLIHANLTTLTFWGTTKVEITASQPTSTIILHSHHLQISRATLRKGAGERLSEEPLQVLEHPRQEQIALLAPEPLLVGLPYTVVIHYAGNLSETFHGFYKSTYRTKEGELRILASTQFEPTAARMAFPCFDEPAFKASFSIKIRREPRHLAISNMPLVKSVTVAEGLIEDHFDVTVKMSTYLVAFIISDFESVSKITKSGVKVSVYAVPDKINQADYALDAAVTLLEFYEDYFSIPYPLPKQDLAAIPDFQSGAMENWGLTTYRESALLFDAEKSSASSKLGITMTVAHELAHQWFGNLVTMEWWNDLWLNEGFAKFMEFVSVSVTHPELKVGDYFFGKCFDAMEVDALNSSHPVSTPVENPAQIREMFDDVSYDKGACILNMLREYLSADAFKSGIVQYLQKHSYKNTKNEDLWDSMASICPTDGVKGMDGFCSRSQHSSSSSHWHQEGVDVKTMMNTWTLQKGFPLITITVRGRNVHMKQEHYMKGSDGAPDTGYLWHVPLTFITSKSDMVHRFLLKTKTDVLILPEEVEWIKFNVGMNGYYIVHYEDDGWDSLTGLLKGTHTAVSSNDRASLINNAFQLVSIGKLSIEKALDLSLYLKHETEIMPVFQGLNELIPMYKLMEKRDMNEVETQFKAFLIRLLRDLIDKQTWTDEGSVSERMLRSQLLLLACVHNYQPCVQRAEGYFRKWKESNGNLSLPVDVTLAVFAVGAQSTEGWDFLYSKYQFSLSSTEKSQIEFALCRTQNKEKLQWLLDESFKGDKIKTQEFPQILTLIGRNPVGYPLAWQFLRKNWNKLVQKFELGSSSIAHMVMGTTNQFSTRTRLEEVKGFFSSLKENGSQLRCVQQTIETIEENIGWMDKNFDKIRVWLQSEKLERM
GSIS activator: GLuc luminescence reporter in INS-1E cells, primary screen for activators of glucose-dependent secretion of insulin; INS-1E GLuc reporter insulin secretion, 2-3 h; activation, % at 16.6 µM; 370,000 tested, 0.61% active; AID 743287, 2014;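 active = lowest replicate activation of at least 40%, so every replicate reaches that level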
DENV2 CPE: inhibitors of DENV2 cytopathic effect, primary screen, cell-based, plate reader, single concentration. DENV2-infected cells, cytopathic effect rescue. CPE inhibition, % at 9.99 µM. 350,000 tested, 1.7% active. AID 651640, 2012; in the data active = CPE inhibition above about 20%, passing the limit was not always enough; tested in BHK-21 cells
CaV13 ICDI inh: Disruptors of the CACNA1D IQ motif to Ca2+-dependent inactivation inhibitor domain association, primary screening, Förster resonance energy transfer in intact living … | HEK cells, CFP/YFP FRET ICDI-IQ, plate reader, 10 min; percent FRET-ratio fall versus neutral wells | inhibition, % at 12.3 µM | 340,000 tested, 0.098% active;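 active = mean replicate inhibition of at least 30% and at least 1% of replicates passing that level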
Ecoli rRNA inh: reduced GFP signal of wild-type E. coli, primary screen, bacterial rRNA inhibitor project, GFP/RFP fluorescence, OD600, single point | E. coli WT GFP vs humanized-ribosome RFP mutants, 24 h; stronger effect = lower value; DMSO median 0, no signal -100 | GFP signal change (wild-type ribosome), % (no concentration beside the values) | 350,000 tested, 1.6% active;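 active = significant combined selectivity score with lowered wild-type GFP, culture density cut under 30%, mutant RFP and density less affected; inactive = any of these conditions unmet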
Numbers stand for hits; n = inactive; u = inconclusive; x = not tested or not shown; ! = not confirmed by another sample.

SMILES	PGC1a acetyl inh	ERAP1 inh	GSIS activator	DENV2 CPE	CaV13 ICDI inh	Ecoli rRNA inh
Cc1ccc(S(=O)(=O)N2CCCNCC2)cc1	x	n	n	23	n	n
C[C@@H]1CN([C@@H](C)CO)C(=O)Cc2cc(NC(=O)CCCCCC(=O)Nc3ccccc3N)ccc2O[C@@H]1CN(C)C(=O)Nc1cccc2ccccc12	n	n	n	n	x	n
COc1ccc2c(c1)c(C(C)=O)c(C)n2-c1ccccc1OC	n	n	n	n	n	-36
CNC[C@@H]1OCc2ccccc2-c2c(n(C)c3ccccc23)C(=O)N([C@H](C)CO)C[C@@H]1C	n	n	n	33!	n	n
CCc1c(O)nc(SCC(=O)Nc2ccc(OC)cc2)n(C2CCCCC2)c1=O	n	x	x	x	n	x
CCOc1ccc(N2C(=O)C(=O)/C(=C(/O)c3ccccc3)C2c2ccccc2[N+](=O)[O-])cc1 (stereo not given)	x	n	x	n	n	-16.7
COc1ccc2c3c([nH]c2c1)[C@H](CO)N(C(=O)c1cccc(F)c1)CC31CCN(C(=O)c2ccccc2)CC1	n	n	n	n	x	n
C[C@H](CO)N1C[C@H](C)[C@H](CN(C)C(=O)c2ccc(F)cc2)Oc2ncc(C#CCN(C)C)cc2C1=O	n	n	n	35.0	x	n
CN(C)CC(=O)N1[C@@H](C#N)[C@@H](c2ccc(-c3ccccc3F)cc2)[C@@H]1CO	n	n	n	n	x	n
CN(Cc1ccc(Cl)c(Cl)c1)C(=O)C1CC(=O)N(c2ccc3c(c2)OCCO3)C1 (stereo not given)	n	n	n	29.7	n	n
COc1ccc(-c2nnc(SCc3ccccc3F)o2)cc1	n	x	x	x	n	x
CN1C(=O)c2cc(NC(=O)c3cnccn3)ccc2OC[C@@H]2O[C@@H](CC(=O)NCC3CCCCC3)CC[C@H]21	x	n	n	30.0	x	n
CCCNC(=O)C[C@H]1CC[C@@H]2[C@@H](COc3ccc(NC(=O)Nc4ccccc4F)cc3C(=O)N2C)O1	n	n	n	n	x	n
CC(C)c1cn(CC[C@H]2CC[C@H](NC(=O)C3CC3)[C@@H](CO)O2)nn1	n	n	n	n	x	n
CC1(c2nnnn2Cc2ccccc2)CCC(=O)N1CCCn1ccnc1 (stereo not given)	x	x	n	26	n	n
c1ccc(CNc2ncnc3scc(-c4cccs4)c23)nc1	n	n	n	n	n	-27
Cc1ccc(S(=O)(=O)N[C@@H]2CC[C@@H](CCNC(=O)C3CCOCC3)O[C@H]2CO)cc1	n	n	n	21	x	n
COc1ccc(CCN2C(=O)CSCC2(C)C(=O)Nc2ccc3c(c2)OCCO3)cc1OC (stereo not given)	x	n	n	21	n	n
CC(C)CC#Cc1ccc2c(c1)O[C@@H](CN(C)Cc1ccccc1F)[C@@H](C)CN([C@@H](C)CO)S2(=O)=O	n	n	n	n	x	n
CN(C)C(=O)C[C@H]1CC[C@@H]2[C@H](COc3ccc(NC(=O)Nc4cccc(Cl)c4)cc3C(=O)N2C)O1	n	n	n	n	x	n
C[C@@H]1CN([C@H](C)CO)C(=O)c2cc(NC(=O)c3ccccc3)ccc2O[C@@H](C)CCCCO[C@@H]1CN(C)Cc1ccc(C(=O)O)cc1	n	n	n	115	x	n
CCN(CC)c1ccc(NC(=O)CSc2nc3nc(C)cc(C)c3c(=O)[nH]2)cc1	n	n	42	n	n	n
Cc1ccc(/C=C2\SC(=O)N(CCC(=O)N3CCN(C)CC3)C2=O)cc1	x	n	50.0	u	n	n
O=C(N/N=C/c1ccc(F)cc1)c1cc(-c2ccc3c(c2)OCO3)n[nH]1	n	n	x	n	n	x
C[C@H](CO)N1C[C@H](C)[C@@H](CN(C)Cc2cccc(F)c2)Oc2ncc(C#CCc3ccccc3)cc2C1=O	n	n	n	n	x	-35.5
Cc1ccccc1-c1cnc2c(c1)C(=O)N([C@H](C)CO)C[C@@H](C)[C@H](CN(C)Cc1cccnc1)O2	n	n	n	n	x	n
Cc1ccc(S(=O)(=O)CCC(=O)Nc2cc(C)on2)cc1	n	n	n	n	n	n

From PubChem
